High-throughput results: PubChem, Broad Institute
An excerpt weighted towards active compounds, which were near 1.2% of everything screened.
RAD54 branch: RAD54 (human) branch migration inhibition. Q92698. RAD54 Holliday junction branch migration, FAM/BHQ fluorescence. inhibition, % at 10.4 µM. actives 0.14% (n = 360,000). AID 602329;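 active means mean normalized replicate activity at least 40 and at least half of replicates scoring 40 or more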;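 further: 0% = median of neutral control wells and 100% = median of positive control wells; inhibitors cause a drop in the FAM fluorescence signal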
N-glyco inh: blocks N-linked glycosylation in D54 reporter cells. actives 0.23% (n = 360,000). reporter increase, % at 12.5 µM. D54 ERlucT glycosylation luciferase reporter, 24 h; percent of 100 nM tunicamycin response. AID 588692;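 active means mean luciferase reporter signal, scaled so untreated is 0 and the glycosylation-blocking control 100, at or above a set limit in every replicate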;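 further: luciferase carries N-glycosylation sites so blocking glycosylation raises the light; 0% = median of neutral control wells and 100% = median of 100 nM tunicamycin wells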
MLL AF4-AF9 inh: MLL-AF4/AF9 protein interaction inhibition; P42568; actives 0.47% (n = 350,000); inhibition, % at 10 µM; AlphaScreen, biotin-AF4 peptide binding to FLAG-AF9;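 active means every replicate reaching a set inhibition limit, whatever the replicate mean, cut at about 25% in these data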;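 further: 0% = plate neutral control median and 100% = total signal loss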
CASP6 VEID inh: inhibitors of human caspase-6. actives 0.53% (n = 350,000). inhibition, % at 12.5 µM. purified caspase-6, Z-VEID-R110 cleavage fluorescence. AID 686996. P55212;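 active means mean inhibition across replicates at least about 35%, with every replicate also reaching that limit, limit read from the data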;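 further: 0% = median of neutral control wells and 100% = no fluorescence left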
RAD52 anneal inh: RAD52 (human) annealing inhibition | P43351 | recombinant RAD52 DNA annealing, FRET fluorescence | inhibition, % at 18.7 µM | actives 0.46% (n = 360,000);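 active means every replicate showing at least 50% inhibition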
Target sequence (P43351 whole entry, looked up): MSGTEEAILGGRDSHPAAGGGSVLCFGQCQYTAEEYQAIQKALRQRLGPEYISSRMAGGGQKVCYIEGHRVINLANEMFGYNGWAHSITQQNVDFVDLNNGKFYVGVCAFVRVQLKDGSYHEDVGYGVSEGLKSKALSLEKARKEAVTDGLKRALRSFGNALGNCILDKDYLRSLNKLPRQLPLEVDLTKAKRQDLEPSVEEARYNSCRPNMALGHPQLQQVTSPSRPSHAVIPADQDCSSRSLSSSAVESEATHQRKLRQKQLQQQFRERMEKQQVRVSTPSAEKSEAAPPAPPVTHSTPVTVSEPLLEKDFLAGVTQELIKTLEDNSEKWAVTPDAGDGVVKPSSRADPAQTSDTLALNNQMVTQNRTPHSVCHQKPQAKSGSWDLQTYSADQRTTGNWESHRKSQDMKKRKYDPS
The depositor's hits bear a star; ? = inconclusive; . = no result shown.

SMILES	RAD54 branch	N-glyco inh	MLL AF4-AF9 inh	CASP6 VEID inh	RAD52 anneal inh
CCCCCc1cc(=O)oc2c(C(CCN3CCCCC3)c3ccc4c(c3)OCO4)c(OC)cc(OC)c12 (centres undefined)	-7.0	1.1	26.8*	0.8	16.4
O=C(O)CCC(=O)N1N=C(c2ccco2)CC1c1ccco1 (centres undefined)	7.7	1.3	-1.5	41.1*	1.1
Cc1nc(S/C(=C\c2ccc(-c3ccc(C(=O)O)c(Cl)c3)o2)C(=O)O)n[nH]1	-32.3	1.2	-26.8	58.5*	-120.6
COCC#Cc1cnc2c(c1)C(=O)N([C@H](C)CO)C[C@H](C)[C@@H](CN(C)C(=O)c1ccc3c(c1)OCO3)O2	0.2	.	-2.8	-2.3	3.4
O=C(O)c1c2c(nc3ccc(S(=O)(=O)N4CCC(C(=O)NCc5ccccc5Cl)CC4)cc13)CCCC2	-10.2	0.9	-1.2	44.2*	-30.1
O=C(NC[C@H]1CC[C@H]2[C@H](CN2C(=O)NC2CCCC2)O1)c1ccc2c(c1)OCO2	.	.	-4.5	1.1	-12.0
COc1ccccc1S(=O)(=O)N[C@H]1CC[C@H](CC(=O)N2CCOCC2)O[C@@H]1CO	-1.1	.	-0.6	0.7	.
COc1cccc(NC(=O)N[C@@H]2CC[C@@H](CC(=O)Nc3ccccc3)O[C@H]2CO)c1	0.9	.	1.5	3.1	-8.4
C/C=C/c1ccc2c(c1)O[C@@H](CN(C)C(=O)CN(C)C)[C@H](C)CN([C@@H](C)CO)S2(=O)=O	-2.3	.	-2.0	-1.4	-5.6
COc1cc(C(=O)NCCOc2cccc3cccnc23)cc(OC)c1OC	.	-1.3	-0.4	-9.2	-8.8
CC1=C(n2ccnc2)CCC1=O	8.1	86.4*	.	.	.
O=C(NO)c1ccc(OC(F)F)cc1	.	36.3*	-3.8	5.0	2.4
C[C@@H]1CN([C@H](C)CO)C(=O)Cc2cc(NC(=O)C3CC3)ccc2O[C@@H]1CN(C)CC1CCCCC1	1.3	.	-6.1	.	-11.5
C[C@@H]1CCCCO[C@H](CN(C)CC2CC2)[C@@H](C)CN([C@H](C)CO)C(=O)c2cc(NC(=O)Nc3ccc4c(c3)OCO4)ccc2O1	5.5	.	25.5*	-2.0	22.9
O=C(C[C@H]1CC[C@@H]2[C@H](COC[C@@H](O)CN2C(=O)Cc2ccccc2)O1)NC1CCCC1	0.1	.	1.0	2.2	-2.5
O=C(C[C@@H]1CC[C@H]2[C@@H](COC[C@H](O)CN2S(=O)(=O)c2ccc(F)cc2)O1)NCC1CCCCC1	5.8	.	36.1*	-0.9	89.1*
O=C(C[n+]1ccc(CCSc2ccc(F)cc2)cc1)c1ccccc1	86.6*	-0.9	.	.	.
CC(C)(C)c1nnc2sc(SCC(=O)c3ccc4c(c3)OCCO4)nn2c1=O	0.5	39.8*	1.6	5.7	-0.8
O=C(c1cccc(F)c1)N1CC[C@@H]2[C@@H](CO)Nc3ccc(-c4cccc(F)c4)cc3[C@@H]21	0.1	.	.	.	.
C[C@H](CO)N1C[C@H](C)[C@@H](CN(C)C)OCCCC[C@H](C)Oc2ccc(NC(=O)Nc3ccc(C(F)(F)F)cc3)cc2C1=O	1.8	.	-3.2	-2.1	43.8
O=C(c1ccccn1)N1CC2(C1)[C@@H](c1ccccc1)[C@H](CO)N2Cc1ccc(Cl)cc1	.	.	2.7	1.1	4.5
O=C1N/C(=C\c2ccc(O)cc2)C(=O)c2ccccc21	-3.2	?	.	82.8*	1.7
O=C(/C=C/c1ccc(Cl)cc1)Nc1nccs1	.	-12.0	0.0	63.6*	-26.1
COc1cccc(C(NC(C)=O)c2nc(-c3ccc(F)cc3OC)cs2)c1 (centres undefined)	-3.3	49.8*	-4.1	0.4	-2.6
COc1ccc(C2CC(=O)Oc3c(C(CCN4CCCCC4)c4ccc(N(C)C)cc4)c(OC)cc(OC)c32)cc1 (centres undefined)	4.3	-1.3	44.2*	-1.6	18.7
SMILES	RAD54 branch	N-glyco inh	MLL AF4-AF9 inh	CASP6 VEID inh	RAD52 anneal inh
O=C(CCS(=O)(=O)c1ccc(Br)cc1)NCc1ccc(F)cc1	-0.5	-1.5	-16.2	69.6*	-2.1
CC(=O)N1/C(=C/c2ccc(N(C)C)cc2)C(=O)c2ccccc21	.	14.6	44.2*	1.3	-43.2
C[C@H]1CCCCO[C@@H](CN(C)C(=O)CCCN(C)C)[C@@H](C)CN([C@@H](C)CO)C(=O)c2cc(NS(=O)(=O)c3ccc(Cl)cc3)ccc2O1	14.8	.	6.0	-0.7	53.5*
C[C@@H]1CCCCO[C@H](CN(C)C(=O)c2ccncc2)[C@H](C)CN([C@H](C)CO)C(=O)c2cc(NS(C)(=O)=O)ccc2O1	13.9	.	1.2	-0.4	-6.2
C[C@H]1CCCCO[C@H](CN(C)S(=O)(=O)c2cccs2)[C@@H](C)CN([C@@H](C)CO)C(=O)c2cc(NS(=O)(=O)c3cn(C)cn3)ccc2O1	-1.9	.	1.4	2.8	59.1*
NC(=O)c1cc(Cl)cn(-c2ccccc2)c1=O	2.9	0.6	49.8*	8.0	-2.4
COc1cc(-c2cnc3c(NC(C)=O)cc(-c4cccc(C(=O)NCCO)c4)cn23)cc(OC)c1OC	1.4	9.3	-1.2	4.3	-7.5
Cc1ccc(C(=O)CSc2nnc(-c3ccco3)n2C)cc1	-2.9	6.7	-0.6	2.2	-30.2
COC(=O)N(C)C[C@H]1OCc2ccccc2-c2ccccc2C(=O)N([C@@H](C)CO)C[C@@H]1C	1.5	.	-2.3	-3.5	-2.3
C[C@@H]1CN([C@@H](C)CO)S(=O)(=O)c2ccc(-c3ccc(C(=O)N(C)C)cc3)cc2O[C@@H]1CN(C)C(=O)C1CCCCC1	-1.2	.	29.8*	0.5	-5.5
CCOC(=O)c1c(CS(=O)(=O)c2ccccc2)n(C)c2cc(Br)c(O)cc12	-7.9	0.2	-0.5	-3.6	11.5
C[C@H](CO)N1C[C@H](C)[C@H](CN(C)Cc2ccc(C(=O)O)cc2)OCCCC[C@H](C)Oc2ccc(NC(=O)CCCN(C)C)cc2C1=O	-5.3	.	-2.0	-0.3	13.6
CN1c2ccc(C3=CCCCC3)cc2[C@H]2[C@H](CCN2C(=O)C2CC2)[C@@H]1CO	.	.	68.8*	9.5	-63.9
C/C=C/c1cnc2c(c1)C(=O)N([C@H](C)CO)C[C@H](C)[C@H](CN(C)C(=O)NCCC)O2	-3.3	.	0.7	3.2	-0.8
O=C(O)c1[nH]c2ccccc2c1C(c1ccccc1)c1c(C(=O)O)[nH]c2ccccc12	0.7	2.5	-2.7	1.8	-12.7
O=C(O)CCC(=O)N1N=C(c2ccco2)CC1c1cccs1 (centres undefined)	.	0.0	-5.2	33.9	-14.2
CC1=C(C)CC(C(=O)NC2CCCC2)C(C(=O)O)C1 (centres undefined)	-2.3	1.5	-0.2	-0.8	-9.8
Nc1nc2c(ncn2[C@@H]2O[C@H](CNCc3ccc4ncccc4c3)[C@@H](O)[C@H]2O)c(=O)[nH]1	1.3	3.9	0.7	-0.3	-2.8
C#CCNC(=O)C[C@@H]1C[C@@]2(C(=O)OCC)CCC=C2N(Cc2ccc(Cl)cc2Cl)C1=O	.	.	-0.9	76.5*	-2.8
Cc1ccc(S(=O)(=O)NCC[C@@H]2CC[C@@H](NC(=O)C3CCOCC3)[C@H](CO)O2)cc1	-11.7	.	-0.4	-3.0	4.8
COC(=O)C1Cc2c([nH]c3ccccc23)C2(CCN(Cc3ccccc3)CC2)N1 (centres undefined)	3.1	-1.5	29.9*	-3.2	2.3
CCCNC(=O)N1CC2(CN(C(=O)c3cccnc3)C2)c2c([nH]c3cc(OC)ccc23)[C@@H]1CO	.	.	1.4	.	.
COc1cc(F)ccc1-c1csc(C(NC(C)=O)c2ccccc2)n1 (centres undefined)	-7.5	50.2*	-1.5	3.7	-11.1
